Rows were chosen to be rich in hits. Some 8.7% of all compounds tested hit in one or more screens of this group.
G9a block = qHTS Assay for Inhibitors of Histone Lysine Methyltransferase G9a | Histone-lysine N-methyltransferase EHMT2 (Homo sapiens), Q96KQ7 | G9a H3K9 monomethylation, AlphaScreen, 2 h | Potency, µM (highest dose often 102 µM), for the others: at the highest dose activity, negative = inhibition, most hits filed as inhibitors | 350,000 tested, 8.8% active; note: % is set by controls: 0 for no effect and ±100 for the full control effect; nearly all actives have a fitted effect of over 75% in size
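Readings reflect AlphaScreen signal from monomethyl-H3K9 antibody detection. HMT at 20 nM; substrate b-H3K9 500 nM; cofactor SAM 20 uM; 2 h RT reaction; compounds tested as titrations in qHTS with 15 min preincubation.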
BAZ2B block = qHTS Assay for Inhibitors of BAZ2B; Bromodomain adjacent to zinc finger domain protein 2B (Homo sapiens), Q9UIF8; AlphaScreen BAZ2B-H3K14Ac peptide displacement; Potency, µM (titrated, usually from 114 µM), without a hit: at the highest dose activity change, negative = inhibition, usual class: inhibitors; 360,000 tested, 4.4% active; AID 504333, 2011; note: % is set by controls: 0 for no effect and ±100 for the full control effect; nearly all actives have a fitted effect of over 60% in size
Target sequence (Q9UIF8 whole entry, looked up, the tested form may be a part): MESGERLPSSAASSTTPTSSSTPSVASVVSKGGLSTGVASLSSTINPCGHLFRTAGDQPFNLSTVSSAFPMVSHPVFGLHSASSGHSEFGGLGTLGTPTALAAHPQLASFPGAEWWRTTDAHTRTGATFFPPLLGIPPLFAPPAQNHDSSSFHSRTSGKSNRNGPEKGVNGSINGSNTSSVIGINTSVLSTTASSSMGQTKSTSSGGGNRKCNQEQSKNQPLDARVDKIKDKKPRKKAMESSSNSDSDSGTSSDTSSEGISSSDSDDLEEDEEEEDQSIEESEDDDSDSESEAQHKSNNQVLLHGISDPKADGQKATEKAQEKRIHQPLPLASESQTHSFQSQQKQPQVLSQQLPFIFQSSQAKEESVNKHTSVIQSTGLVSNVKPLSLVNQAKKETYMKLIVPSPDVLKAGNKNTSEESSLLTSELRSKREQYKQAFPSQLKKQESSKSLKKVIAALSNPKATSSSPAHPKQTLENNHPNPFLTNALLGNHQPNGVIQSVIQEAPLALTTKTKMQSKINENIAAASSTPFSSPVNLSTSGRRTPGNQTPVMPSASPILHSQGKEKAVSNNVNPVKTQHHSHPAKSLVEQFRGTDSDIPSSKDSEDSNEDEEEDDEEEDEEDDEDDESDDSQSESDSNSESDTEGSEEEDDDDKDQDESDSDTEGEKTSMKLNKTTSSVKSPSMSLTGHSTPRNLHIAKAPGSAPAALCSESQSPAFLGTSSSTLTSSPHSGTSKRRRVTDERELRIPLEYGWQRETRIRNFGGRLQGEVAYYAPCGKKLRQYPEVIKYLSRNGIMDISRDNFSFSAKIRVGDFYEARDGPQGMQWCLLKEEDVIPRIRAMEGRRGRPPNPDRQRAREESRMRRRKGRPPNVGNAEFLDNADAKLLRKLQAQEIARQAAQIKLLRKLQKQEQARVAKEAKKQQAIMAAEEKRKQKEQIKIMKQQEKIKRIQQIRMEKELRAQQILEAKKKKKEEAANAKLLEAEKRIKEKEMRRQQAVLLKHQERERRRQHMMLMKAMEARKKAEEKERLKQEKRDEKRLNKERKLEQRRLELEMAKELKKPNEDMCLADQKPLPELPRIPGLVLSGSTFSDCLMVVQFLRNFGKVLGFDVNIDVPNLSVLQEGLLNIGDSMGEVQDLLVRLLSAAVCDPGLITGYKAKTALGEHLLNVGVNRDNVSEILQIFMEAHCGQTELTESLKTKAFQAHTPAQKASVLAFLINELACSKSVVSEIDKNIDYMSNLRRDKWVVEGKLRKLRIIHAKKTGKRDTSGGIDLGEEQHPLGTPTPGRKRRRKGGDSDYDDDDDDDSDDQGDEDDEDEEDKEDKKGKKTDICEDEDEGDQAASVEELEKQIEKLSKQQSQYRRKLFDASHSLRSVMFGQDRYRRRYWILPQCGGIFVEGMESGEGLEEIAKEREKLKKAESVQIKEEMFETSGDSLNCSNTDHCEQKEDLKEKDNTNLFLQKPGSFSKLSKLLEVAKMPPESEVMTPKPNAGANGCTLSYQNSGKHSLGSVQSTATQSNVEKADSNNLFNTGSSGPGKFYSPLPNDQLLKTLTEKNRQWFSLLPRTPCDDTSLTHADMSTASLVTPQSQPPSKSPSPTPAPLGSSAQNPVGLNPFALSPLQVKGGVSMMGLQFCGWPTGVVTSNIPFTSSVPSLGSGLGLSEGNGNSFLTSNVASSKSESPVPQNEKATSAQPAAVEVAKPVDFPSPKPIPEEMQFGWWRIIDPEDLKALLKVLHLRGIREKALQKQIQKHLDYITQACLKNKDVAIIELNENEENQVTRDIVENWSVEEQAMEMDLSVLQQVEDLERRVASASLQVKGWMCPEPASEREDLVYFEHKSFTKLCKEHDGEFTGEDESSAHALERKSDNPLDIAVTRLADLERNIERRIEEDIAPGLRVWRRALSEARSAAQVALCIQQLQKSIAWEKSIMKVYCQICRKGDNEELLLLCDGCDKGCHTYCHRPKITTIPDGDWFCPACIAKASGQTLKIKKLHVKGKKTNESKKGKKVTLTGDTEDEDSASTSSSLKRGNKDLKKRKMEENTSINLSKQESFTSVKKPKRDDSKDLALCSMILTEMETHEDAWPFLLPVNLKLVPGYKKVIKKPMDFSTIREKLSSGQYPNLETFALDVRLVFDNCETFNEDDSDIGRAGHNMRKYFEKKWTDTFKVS
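In this displacement format the biotinylated H3(5-23) peptide acetylated at Lys14 serves as ligand at 50 nM, with BAZ2B at 50 nM in PBS pH 7.4 containing 0.01% Tween-20. Donor and acceptor beads are 10 ug/mL final.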
JMJD2A Tudor inh = qHTS Assay for Inhibitors of JMJD2A-Tudor Domain | 390,000 tested, 4.4% active | Lysine-specific demethylase 4A (Homo sapiens), O75164 | Potency, µM (series often up to 114 µM), without a hit: at the highest dose activity change, negative = inhibition, actives largely listed as inhibitors | AID 504339, 2011 | AlphaScreen JMJD2A-Tudor / H3K4me3 peptide binding; note: % is set by controls: 0 for no effect and ±100 for the full control effect; nearly all actives have a fitted effect of over 50% in size
HP1b binding inh = HTS for Inhibitors of HP1-beta Chromodomain Interactions with Methylated Histone Tails; Chromobox protein homolog 1 (Homo sapiens), P83916; AlphaScreen HP1-beta / biotin-H3K9me3 peptide binding; Potency, µM (doses to about 114 µM), for inactives: at the highest dose activity change, negative = inhibition, most hits filed as inhibitors; 390,000 tested, 0.56% active; AID 540317, 2011; note: nearly all actives have a fitted effect of over 70% in size
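AlphaScreen: HP1-beta (50 nM) preformed 30 min with biotin-H3(1-18)K9me3 peptide (50 nM) in PBS pH 7.4, 0.01% Tween-20. Compound added for 30 min at RT, then streptavidin donor/nickel chelate acceptor beads (10 ug/mL) for 30 min.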
Sfp inh = qHTS Assay for Inhibitors of Bacillus subtilis Sfp phosphopantetheinyl transferase (PPTase); 4'-phosphopantetheinyl transferase ffp (Bacillus subtilis), Q9F4F7; Biochemical Sfp PPTase activity, qHTS; Potency, µM, without a hit: largest response in the series, negative = inhibition, usual class: inhibitors; 310,000 tested, 3.5% active;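 note: the enzyme is Sfp with the accession as filed and its product quenches rhodamine fluorescence; 0% = enzyme reaction without inhibitor and -100% = no enzyme wells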
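Step 1, compound plus 15 nM Sfp-PPTase, 15 min, room temperature. Step 2, add rhodamine-CoA (5 uM) and BHQ-2-YbbR (12.5 uM). Step 3, read 525/598 nm fluorescence at 0 and 30 min.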
ALOX12 inh = Primary qHTS assay for inhibitors of human arachidonate 12S-lipoxygenase (ALOX12): Round 2 | Polyunsaturated fatty acid lipoxygenase ALOX12 (Homo sapiens), P18054 | purified 12hLO, xylenol orange hydroperoxide absorbance | Potency, µM (top dose mostly 108 µM), inactives show at the highest dose activity change, negative = inhibition, usual class: inhibitors | 580,000 tested, 1.1% active; note: % is set by controls: 0 for no effect and ±100 for the full control effect
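Purified human 12hLO at 150 nM in 25 mM Hepes, 0.01% Triton X-100, pH 7.0, preincubated 15 min at room temperature with compound. Reaction started with 40 uM arachidonic acid, 30 min at room temperature. Hydroperoxide measured by Fe-xylenol orange, 573/405 nm absorbance ratio.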
Active calls of the source: *; ? = inconclusive; nt = not tested or not shown; [ ] = dose if it differs, or a comment. Calls come from the whole dose curve; as a rule, active = well fitted curve in the direction sought with a large enough effect; inconclusive = small, poorly fitted or top-dose-only effect, or another doubt; inactive = no such curve, though single readings can be large; an effect the other way counts as inactive or inconclusive. Potency is the fitted concentration of half-maximal effect.

SMILES	G9a block	BAZ2B block	JMJD2A Tudor inh	HP1b binding inh	Sfp inh	ALOX12 inh
CCCN(CCC)Cc1cc(=O)oc2cc(C)c(Cl)cc12	nt	nt	nt	nt	nt	40µM*
CC(=O)c1c(-c2ccccc2)[nH]c2ccccc12	0%[0.501 µM]	-5%	-6%	47%	14%	0%
COc1ccccc1CC(=O)NNC(=O)c1cccs1	3%	-3%	-13%	47%	8%	-8%
O=C(Cc1ccccc1)NNC(=S)NCc1ccccc1	nt	nt	nt	nt	nt	9%
Oc1ccc2ccccc2c1CN1CCN(C/C=C/c2ccccc2)CC1	10µM*	?	?	10%	0%	?
O=C(O)c1cc(NCc2cc(O)ccc2O)ccc1O	3.5µM*	nt	25µM*	?	?	?
CN(C)CCNc1cc(-c2ccc3ccccc3n2)c2cc[nH]c2n1	nt	nt	nt	nt	nt	13%
O=C1[C@H]2[C@H](ON3CCCC[C@H]23)C(=O)N1c1ccc(Cl)cc1	-35%	-10%	-11%	-3%	-10%	-18%
CCOC(=O)c1nsnc1NCCSC(=N)N	8.9µM*	10%	-3%	15%	3%	45µM*
COCCCn1c(=O)/c(=C\c2ccccc2OC(F)F)s/c1=C(/C#N)C(=O)NC(C)C	12%[59 µM]	-9%	-18%	6%	12%	?
CCN1CCN(c2oc(COc3ccc(-c4ccccc4)cc3)nc2C#N)CC1	40µM*	32µM*	?	-60%	?	14%
CCc1nncn1C1CCN(C(=O)c2ccc(C)c(C)c2)CC1	nt	nt	nt	nt	nt	3%
NNc1nc2ccccc2c(=O)n1Cc1ccccc1	nt	-18%	?	13%	20µM*	?
CCOc1ccc(C(=O)NCC(=O)OCc2cc(C(C)=O)ccc2OC)cc1	45µM*	8%	-4%	5%	-7%	-13%
CCOC(=O)C1=NN(c2ccccc2)C(=O)/C1=C\c1ccc(N(C)C)cc1	?	10µM*	8.9µM*	5.6µM*	-10%	?
O=C(COc1ccc(Br)cc1)N1CCc2ccccc21	71µM*	3%	6%	32%	1%	118%
COC(=O)C1=C(CSc2nc3c(cc2C#N)CN(C)CC3)OC(N)=C(C#N)C1c1ccccc1F (stereo not drawn)	14µM*	?	?	-19%	22µM*	nt
O=S1(=O)CC(N2CCCC2)CN1Cc1cn(Cc2cccc(Cl)c2)nn1 (stereo not drawn)	nt	nt	nt	nt	nt	0%
CN(c1ccc(Cl)cc1)S(=O)(=O)c1nnc(NC(=O)c2ccco2)s1	-72%	-33%	-40%	2%	21%	-13%
COc1cc(CN2CCN(Cc3ccc(C)cc3)CC2)cc(OC)c1	nt	nt	nt	nt	nt	0.5µM*
CC(=O)Nc1ccc(C(=O)NNC(=O)Cc2ccccc2)cc1	nt	-4%	-18%	-18%	9%	8%
Cn1c(=O)[nH]c2sc3c(c2c1=O)CC(C)(C)OC3	14%[12.7 µM]	12%	13%	16%	4%	-19%
O=C(O)CO[C@@H]1COCC[C@H]1NC(=O)C1(CO)CC1	nt	nt	nt	nt	nt	15%
CC(=O)c1cccc(N=Nc2c(C)[nH]c3ccccc23)c1	10µM*	35µM*	?	-31%	-3%	0%
Brc1ccccc1OCCN1CCCC1	nt	nt	20µM*	79µM*	nt	?
SMILES	G9a block	BAZ2B block	JMJD2A Tudor inh	HP1b binding inh	Sfp inh	ALOX12 inh
COc1ccc(CN[C@@H]2CO[C@H](CNC(=O)CC(C)(C)C)[C@H]2O)cc1	nt	nt	nt	nt	nt	-14%[176 µM]
COc1ccc(C(=O)c2ccccc2)cc1	33%	-9%	17%	59%	0%	7%
O=S(=O)(Nc1ccc(O)c(CN2CCCCC2)c1)c1ccccc1	45µM*	-4%	-6%	15%	-7%	0%
CC(C)CCOCC(O)CCC(=O)NNC(=S)Nc1ccccc1 (stereo not drawn)	28µM*	-2%	-11%	24%	5%	-2%
C/C(O)=c1/ccc2cccc3nc(C)nc1c23	nt	10%	5%	58%	-6%	-10%
Cc1ccc(CNC(=O)Nc2ccc(F)cc2)n1C	50µM*	-36%	?	29%	-10%	?
COc1ccccc1N1N=C(c2ccc([N+](=O)[O-])cc2)CC1c1ccccc1 (stereo not drawn)	22%[0.501 µM]	11µM*	32µM*	?	-3%	49%
COc1ccc(S(=O)(=O)NNC(=O)c2csc(-n3nc(C)cc3C(F)(F)F)n2)cc1OC	35µM*	?	-8%	12%	14%	?
COc1ccc(C)cc1NC(=O)C(=O)c1c[nH]c2ccccc12	nt	nt	nt	nt	nt	-22%
Cc1ccccc1NC(=S)c1nc2ccccc2[nH]1	10%[59 µM]	11µM*	?	2%	13%	8%
BrC(=C\c1ccccc1)/C=N/N1CCN(c2ccccc2)CC1	20µM*	?	-29%	-30%	45µM*	?
CCN(CC)c1ccc(NC(=O)Cn2cc3c(n2)CCCC3)c(C)c1	10µM*	-28%	?	14%	nt	?

Screens as filed in PubChem BioAssay.
